Results on two molecules are retold here after PubChem BioAssay (EPA / NIEHS).

A short description of test [1]: CCTE_Harrill_HTTr_Apoptosis_MCF7: CCTE's 6-hour Apoptosis Assessment for the High-Throughput Transcriptomics (HTTr) Platform, in MCF-7 cells cultured in DMEM + 10% fetal bovine serum, Harrill Lab (AID 2284011). In outline: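 High-content imaging of CellEvent Caspase 3/7 Green signal follows a six-hour exposure, with eight concentrations per chemical. MCF-7 cells grown in DMEM plus 10% fetal bovine serum; activity fitted in both directions against DMSO.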

The nature of test [2]: CCTE_Harrill_HTTr_Viability_MCF7: CCTE's 6-hour Cell Viability Assessment for the High-Throughput Transcriptomics (HTTr) Platform, in MCF-7 cells cultured in DMEM + 10% fetal bovine serum, Harrill Lab (AID 2284010). In a few lines:
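Cells were dosed with chemicals in an eight-point dilution series, imaged 6 hours later for propidium iodide uptake, and the endpoint was analyzed by bidirectional fitting against DMSO as negative control.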

SMILES strings stand for the structures. The source made the active and inactive calls. How the source made its calls: active means hit-call score of the fitted dose curve at least 0.9, where 1 is the maximum; inactive means score below 0.9.

As to `COCCOC(C)=O`, the result in test [1] was inactive.
On to `CC(C)(C)OOC(C)(C)C#CC(C)(C)OOC(C)(C)C`, for which the result in test [2] and in test [1] was inactive.
